“And” between values parts separate entries of the source, which are not always exact repeats. Equal entries are not always repeated. Out of some 370,000 compounds screened, about 4,800 (1.3%) were called active.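 Rule for the calls: active = inhibition above about 21% made by adding two undisclosed values (limit read from the data); inactive = the rest.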 For the sample, actives were picked, then their nearest neighbours and some compounds at random. Where a structure was tested more than once in an assay, its records may differ in their call.
Each compound was assayed against Protein arginine N-methyltransferase 1 (Homo sapiens) (UniProt Q99873) (assay: PRMT1 methyltransferase inhibitors, primary screen, biochemical, fluorescence polarization (AID 652257)). Conditions: recombinant PRMT1, activity-based probe fluorescence polarization; at 2.79 µM; stronger effect = higher value.
Chain of Protein arginine N-methyltransferase 1 (Homo sapiens) (Q99873 whole entry, looked up): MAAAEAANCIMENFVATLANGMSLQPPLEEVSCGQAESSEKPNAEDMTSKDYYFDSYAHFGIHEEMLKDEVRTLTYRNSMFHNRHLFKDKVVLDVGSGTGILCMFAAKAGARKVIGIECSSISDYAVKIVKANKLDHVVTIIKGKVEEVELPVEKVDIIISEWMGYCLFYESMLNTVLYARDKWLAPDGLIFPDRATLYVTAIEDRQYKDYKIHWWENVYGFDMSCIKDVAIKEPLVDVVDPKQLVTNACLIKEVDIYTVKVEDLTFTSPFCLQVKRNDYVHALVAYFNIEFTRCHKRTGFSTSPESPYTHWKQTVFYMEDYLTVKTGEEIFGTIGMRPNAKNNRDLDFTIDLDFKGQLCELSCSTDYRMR
For `COC(=O)Nc1nc2ccc(C(=O)C3CC3)cc2[nH]1`, the inhibition was -5.37% (inactive). In the case of `CC(C)OC(=O)c1cc(NC(=O)C2C3CCC(O3)C2C(=O)O)cc(C(=O)OC(C)C)c1` (centres undefined), the inhibition is reported as -2.71% (inactive). `COC(=O)[C@]1(Cc2ccccc2)NC=C(C(=O)c2ccccc2)[C@@H]1c1cccc(OC)c1` was tested, and the inhibition was 2.58% (inactive). For `Cc1ccc(C(=O)C2CCN(CC(=O)NCCC(C)C)CC2)cc1`, the inhibition was 4.05% (inactive). In the case of `C=CCN(Cc1ccc2c(c1)OCO2)C(C#CC1CC1)C(C)(C)C` (centres undefined), the inhibition is reported as 1.88% (inactive). `Cc1cc(C)n(-c2nc(O)cc(=O)[nH]2)n1` was tested, and the inhibition was -0.2% (inactive). With `CC(NCCc1ccc(S(N)(=O)=O)cc1)C(=O)NCc1ccccc1` (centres undefined) the inhibition was -3.01% (inactive). With `CC(C)N(Cc1nnc(-c2ccccc2Br)o1)C(=O)c1cc(Cl)nc2ccccc12` the inhibition was -5.25% (inactive). `CCOc1ccc(CN(Cc2ccco2)C(c2cccs2)c2nnnn2C(C)(C)C)cc1` (centres undefined) was tested, and the inhibition was 2.59% (inactive). In the case of `Cc1cccc(C)c1NC(=O)N1CC(C)OC(C)C1` (centres undefined), the inhibition is reported as 1.08% (inactive). With `C=C(C)CNC(=S)/N=c1\scc(C)n1CC` the inhibition was 2.72% (inactive). `O=C(CC1CCCCC1)NCc1ccco1` was tested, and the inhibition was -1.65% (inactive). For `Nn1c(SCC(=O)Nc2cccc3ccccc23)nnc1-c1cc(-c2ccc(F)cc2)n[nH]1`, the inhibition was 2.17% (inactive). `CCc1cccc2c3c([nH]c12)C(CC)(CC(=O)O)OCC3` (centres undefined) was tested, and the inhibition was 1.16% (inactive). For `O=C(CCN1CCc2ccccc2C(O)(c2ccccc2)C1)c1ccc2c(c1)OCCO2` (centres undefined), the inhibition was 51.5% (active). With `CN(C)S(=O)(=O)c1ccc(NC(=O)COC(=O)c2n[nH]c3ccccc23)cc1` the inhibition was -3.56% (inactive). `CCc1c(C)nc(N)n2c(SCC(=O)NC3CCCCC3)nnc12` was tested, and the inhibition was -2.99% (inactive). With `CC(C)(C)NC(=O)COc1ccc(CNc2ccc3[nH]c(=O)[nH]c3c2)cc1` the inhibition was 35.9% (active). `Cc1ccc(N2C(=O)CC(Sc3ncn[nH]3)C2=O)cc1` (centres undefined) was tested, and the inhibition was 85.1% (active). For `CCn1c(C(O)c2cc(OC)ccc2OC)nc2ccccc21` (centres undefined), the inhibition was -3.51% (inactive). `CN1CC(=O)N=C1N` was tested, and the inhibition was -1.28% (inactive) and 0.16% (inactive). With `C=CCN(C(=O)[C@@H](CCCC)[C@@H](O)c1ccc(Cl)cc1)c1ccccc1` the inhibition was -0.47% (inactive). `Cc1ccc2nc(CN(C)C(=O)[C@@H](Cc3ccccc3)NC(=O)[C@H]3O[C@@H](n4ccc(=O)[nH]c4=O)[C@H](O)[C@@H]3O)[nH]c2c1` was tested, and the inhibition was 1.16% (inactive). In the case of `O=c1c2ccccc2c(-c2ccc(Br)cc2)nn1Cc1ccccc1`, the inhibition is reported as 3.02% (inactive). For `CC(CCN1CCC(C(O)(c2ccccc2)c2ccccc2)CC1)Oc1ccc(Cl)cc1` (centres undefined), the inhibition was 0.54% (inactive). `O=C(C1CCN(S(=O)(=O)c2ccccc2)CC1)N1CCN(C2CCCCC2)CC1` was tested, and the inhibition was -0.34% (inactive). With `COc1ccc(N2C(=O)CC(N3CCC(C(N)=O)CC3)C2=O)cc1` (centres undefined) the inhibition was 62.3% (active). In the case of `Cc1cccc(N2CCC(NCc3c(C(=O)N4CCCCC4)nc4c(C)cccn34)CC2)c1`, the inhibition is reported as 7.11% (inactive). `O=C(Nc1cc(F)cc(F)c1)OC1CCC12CCC(c1ccccc1)CC2` (centres undefined) was tested, and the inhibition was -0.51% (inactive). With `Cc1cc(NC(=O)c2ccccc2C)no1` the inhibition was -1.67% (inactive). In the case of `NC(=S)NN=Cc1ccc(OC(=O)COc2cc(Cl)c(Cl)cc2Cl)cn1`, the inhibition is reported as 47.2% (active). With `CN[C@H]1C[C@H]2c3[nH]c4c(-c5ccccc5)cccc4c3CCN2C(=O)[C@H]1[C@H](C)O` the inhibition was 6.14% (inactive). `CCN(CC)C(=O)CC[C@@H]1CC[C@]2(CCCN(S(=O)(=O)C3CCCCC3)C2)O1` was tested, and the inhibition was 8.38% (inactive). With `CC1(C)CC(CNCCC(c2ccc(F)cc2)c2ccco2)CCO1` (centres undefined) the inhibition was -2.86% (inactive). In the case of `Oc1ccc(N2CCN(C(=S)NCc3ccccc3)CC2)cc1`, the inhibition is reported as 23.4% (active). `O=C(Cn1cnc2ccccc21)N/N=C/c1ccco1` was tested, and the inhibition was -1.39% (inactive). `O=C(CSCc1ccc([N+](=O)[O-])cc1)NCCSCc1ccccc1` was tested, and the inhibition was -0.87% (inactive). With `O=C1CCC2(CCC(c3ccc(Cl)cc3)CC2)N1CCO` (centres undefined) the inhibition was -4.08% (inactive). `C=CCn1c(N)cc(=O)nc1SCC(=O)Nc1cccc2ccccc12` was tested, and the inhibition was -1.49% (inactive). With `Cc1ccc(Cc2cnc(N)s2)o1` the inhibition was 40.4% (active). For `CCCCNC(=O)C[C@@H]1C(=O)N(CCc2ccc(Cl)cc2)C2=CCCC[C@]21C(=O)OCC`, the inhibition was -4.44% (inactive). For `CN1CCN(C(=O)c2cnn(-c3ccccc3)c2NC(=O)c2ccc([N+](=O)[O-])cc2)CC1`, the inhibition was 4.06% (inactive). `Cc1cccc(OCCCC(=O)Nc2ccc(S(=O)(=O)N3CCCC3)cc2)c1` was tested, and the inhibition was 0.23% (inactive). For `Cc1cc(=O)cc(C)[nH]1`, the inhibition was -3.92% (inactive). For `Brc1ccc(/C=N/N2CCN(C3c4ccccc4-c4ccccc43)CC2)s1`, the inhibition was -0.5% (inactive). With `Cc1ccc(-n2c(C)cc(/C=C(\C#N)C(=O)NCC3CCCO3)c2C)cc1` (centres undefined) the inhibition was -0.82% (inactive). With `COCC(=O)N[C@@H]1C[C@@H]2O[C@@H](CO)CC[C@@H]2O[C@@H]1CCc1ccc(-c2ccccc2)cc1` the inhibition was 0.28% (inactive). With `O=C(O)c1cc(S(=O)(=O)N2CCCCCC2)c(Cl)cc1Cl` the inhibition was -2.22% (inactive). For `O=C1CC(Sc2ncn[nH]2)C(=O)N1c1ccccc1` (centres undefined), the inhibition was 60.4% (active). For `COC(=O)/C=C\C(=O)Nc1cccc([N+](=O)[O-])c1`, the inhibition was 91.7% (active). In the case of `CC(C)(C)c1cc(CN2CCN(CCC#N)CC2)cc(C(C)(C)C)c1O`, the inhibition is reported as 9% (inactive). With `O=C(CCCCCN1C(=O)C2C3C=CC(C3)C2C1=O)Nc1ccccc1` (centres undefined) the inhibition was -2.78% (inactive). For `Cc1ccc(S(=O)(=O)C2(S(=O)(=O)c3ccc(C)cc3)CCCC2)cc1`, the inhibition was 1.95% (inactive). `CCn1c(CSCc2c(Cl)cccc2Cl)n[nH]c1=S` was tested, and the inhibition was -0.4% (inactive). In the case of `COC(=O)[C@H](C(C)C)N(CCCc1cn(Cc2ccccc2)nn1)S(=O)(=O)c1ccc(F)cc1Br`, the inhibition is reported as 1.25% (inactive). `O=C(Nc1cccc(F)c1)c1coc(=O)c(Br)c1` was tested, and the inhibition was 5.43% (inactive). For `FC(F)(F)c1cccc(NC(=S)OC2CCC23CCC(c2ccccc2)CC3)c1` (centres undefined), the inhibition was -5.1% (inactive). `O=C(COC(=O)c1ccc2ncsc2c1)Nc1ccc(Cl)cc1` was tested, and the inhibition was 14.3% (inactive). For `COc1ccnc(C(=O)N2CCC(Oc3cccnc3)CC2)c1`, the inhibition was 2.35% (inactive). For `Cc1cccc(NC(=O)CSc2nnc(NC(=O)CN3CCOCC3)s2)c1`, the inhibition was 0.98% (inactive). With `CO/N=C(\C(=O)N[C@@H]1C(=O)N2C(C(=O)O)=C(COC(C)=O)CS[C@H]12)c1csc(N)n1` (stereo in doubt) the inhibition was 16% (inactive) and 23.3% (active) and 25.5% (active). In the case of `C[C@@H]1ON(C)[C@H]2C[C@H]3c4[nH]c5cccc(-c6ccc7c(c6)OCO7)c5c4CCN3C[C@@H]12`, the inhibition is reported as -2.89% (inactive). For `COc1ccc(Cc2nnc(SCC(=O)N(c3ccccc3)C(C)C)n(N)c2=O)cc1`, the inhibition was -6.66% (inactive). In the case of `N#CCC(=O)NC(=O)NCC1CC1`, the inhibition is reported as 1.85% (inactive). With `CN1C(=O)c2cc(NS(C)(=O)=O)ccc2OC[C@@H]2O[C@@H](CC(=O)NCc3ccc(-c4ccccc4)cc3)CC[C@H]21` the inhibition was -3.76% (inactive). `COc1ccc(CN2C(=O)C(CC(=O)NCCCCc3ccccc3)CC(C(=O)N3CCOCC3)=C2C)cc1` (centres undefined) was tested, and the inhibition was -9.04% (inactive). For `FC(F)(F)c1nc2ccccc2nc1N/N=C/c1ccc(Cl)cc1`, the inhibition was 66.9% (active). For `COC(=O)c1ccccc1SC1CC(=O)N(c2cccc(C)c2)C1=O` (centres undefined), the inhibition was 57.3% (active). `C[C@H]1[C@H](NC(=O)c2cccc(N(C)C)c2)CC[C@@]23CCCN2C(=O)CCC[C@@H]13` was tested, and the inhibition was -0.17% (inactive). In the case of `CCOC(=O)C1CCN(C(=O)C(C)(C)NC(=O)Nc2ccc(F)c(F)c2)CC1`, the inhibition is reported as -1.45% (inactive). For `CCc1ccc(NC(=O)C(C)OC(=O)/C=C/c2cccc([N+](=O)[O-])c2)cc1` (centres undefined), the inhibition was -0.43% (inactive). In the case of `COc1cc(CN2CC(C)CC(C)C2)cc([N+](=O)[O-])c1O` (centres undefined), the inhibition is reported as -0.22% (inactive). `O=C(CCl)NC1CCCCN(Cc2cccc(C(F)(F)F)c2)C1=O` (centres undefined) was tested, and the inhibition was 3.41% (inactive). `O=C(CN1C(=O)S/C(=C\c2ccccc2F)C1=O)NCCCn1ccnc1` was tested, and the inhibition was 29.4% (active). `CCOc1ccc(NC(=O)C(C)N2C(=O)c3ccccc3C2=O)cc1` (centres undefined) was tested, and the inhibition was -1.49% (inactive). In the case of `Cc1nn(-c2ncccn2)c2c1C(=O)CC(C)(C)C2Br` (centres undefined), the inhibition is reported as -1.26% (inactive). `C=CCN1C(=O)[C@@H](CC(=O)NCCCOCCCC)[C@]2(C(=O)OCC)CCCCC/C=C/12` was tested, and the inhibition was 2.37% (inactive). `CCN(CC)S(=O)(=O)c1cccc(-c2n[nH]c(=S)n2/N=C/c2ccc(C(=O)OC)cc2)c1` was tested, and the inhibition was 31.9% (active). With `CCCC[C@H](C(=O)N(CC)c1ccccc1)[C@@H](O)c1ccc2ccccc2c1` the inhibition was 1.04% (inactive). `C=C1C(C(C)C)N(C)C2=NC(c3ccccc3)CC(=O)N12` (centres undefined) was tested, and the inhibition was -3.21% (inactive). `O=S(=O)(c1ccc(SCc2ccc(Br)cc2)nc1)N1CCOCC1` was tested, and the inhibition was 0.76% (inactive). With `COc1ccc(C)cc1NC(=S)Nc1ccccc1SC` the inhibition was 1.24% (inactive). With `COc1ccc(Cl)cc1-n1c(=S)sc2c(=O)n(-c3ccc(F)cc3)c(SCC(=O)O)nc21` the inhibition was 4.71% (inactive). In the case of `CC(C)(C)NC(=O)C(c1cccnc1)N(C(=O)c1cnco1)c1ccc(C(C)(C)C)cc1` (centres undefined), the inhibition is reported as 1.45% (inactive). In the case of `Cc1ccc(-c2nn(-c3ccccc3)cc2CN(Cc2ccccc2)C(=O)CCC(=O)O)o1`, the inhibition is reported as 30.5% (active). For `CC1Sc2ccc(C(=O)NCc3ccccc3Cl)cc2NC1=O` (centres undefined), the inhibition was 1.76% (inactive). In the case of `COCCNC(=S)Nc1cc(S(=O)(=O)N2CCOCC2)ccc1N1CCCCC1`, the inhibition is reported as 29.6% (active). For `O=C(NC(=S)Nc1cccc(-c2ccc(CO)o2)c1)c1cccs1`, the inhibition was 21.4% (active). `CC(=O)Nc1ccc(NS(=O)(=O)c2cc(C)sc2C)cc1` was tested, and the inhibition was 3.68% (inactive).
